The values below come from PubChem BioAssay AID2288 (National Center for Advancing Translational Sciences (NCATS), 2010).

Hit rate of the full screen: of about 340,000 compounds, fewer than 10 were called active. Inconclusive results (about 2%) are left out. Calls come from the whole dose curve; as a rule, active = well fitted curve in the direction sought with a large enough effect; inconclusive = small, poorly fitted or top-dose-only effect, or another doubt; inactive = no such curve, though single readings can be large or run the other way. These entries were drawn from the full list.

The assay in a line: qHTS Assay for Modulators of miRNAs and/orActivators of miR-21.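 Note: miR-21 action dims this reporter so a rising signal means less miR-21 action.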 The note with it: HeLa miR-21 FLuc reporter, luciferase, 48 h; series mostly up to 38.3 µM. An excerpt:
MLSCN Grant: 1 R21 NS059478-01 Assay Provider: Qihong Huang, The Wistar Institute NCGC Assay Overview: MicroRNAs (miRNAs) are endogenously encoded small (~20-25 nucleotides), nonprotein-coding RNAs that are involved in post-transcriptional repression of target messenger RNAs (mRNAs) (Le and Hannon, 2004). Estimated to be involved in the regulation of 30% of all protein-coding mRNAs (Filipowicz et al., 2008), miRNAs play a significant role in many biological processes including cellular differentiation and tissue development (Ghildiyal and Zamore, 2009).
NCGC Assay Protocol Summary: Reagents: HeLa cells stably expressing firefly luciferase (FLuc) under the control of a CMV promoter (upstream) and a miR-21 binding sequence directly downstream of the gene. These cells endogenously express miR-21. Control compounds used were compound C3 (provided by collaborator), N6-phenyladenosine (MP Biomedicals, 0215379625), and DMSO. Assay Summary: 6uL of HeLa miR-21-FLuc cells in assay buffer (DMEM, Invitrogen #21063-029; 10% FBS, HyClone #SH30071.03) were dispensed at 2000cells/well (3.3 x 10^5 cells/mL) into Greiner solid-white TC-treated 1536-well plates using a Multidrop Combi (Thermo Fisher Scientific). Plates were incubated for one hour at 37 degree Celsius, 95% humidity, 5% CO2. These assay plates were then treated with 23nL of compound or DMSO using a Kalypsys pin tool, which allows for delivery of a 24-point titration of each compound to the assay plate, with a final compound concentration ranging from approximately 40uM to 5pM. Assay plates were then incubated for 48 hours. After incubation, plates were allowed to come to RT for one hour prior to delivery of 3uL of 3X luciferase detection reagent. After a 15 minute incubation to allow for cell lysis, luciferase activity was measured using a ViewLux CCD imager (PerkinElmer), with an average exposure time of 2-12 seconds. Keywords: NIH Roadmap, MLPCN, MLSMR, qHTS, miR-21, microRNA, firefly luciferase, FLuc.
For orientation: qHTS replaces the single test concentration by a dilution series.
In the case of `CCOc1ccc(CCNC(=O)c2ccc3c(c2)sc2nc(-c4ccc(F)cc4)cn23)cc1OCC`, the outcome was inactive.
Then `Cc1cc(NC(=O)c2ccc(-c3ccc(Cl)cc3)o2)cc(-c2nc3ncccc3o2)c1O`, with “inactive”; and `O=C(CSc1oc(-c2ccco2)nc1S(=O)(=O)c1ccccc1)c1ccc(Cl)cc1`, with “inactive”.
The result for `COc1cccc(CNC(=O)Cc2csc3nc(-c4ccccc4)cn23)c1` reads “inactive”.
Consider `Cc1ccc(NC(=O)c2ccc(CN3CC(=O)N4CCCCC4C3=O)cc2)c(Cl)c1` (stereo not given), for which the result was inactive.
The result for `O=C(Cn1ncn2nc(-c3cccs3)cc2c1=O)NCc1cccc(Br)c1` reads “inactive”; that for `Cc1ccc(C)c(OCC(=O)Nc2sc3c(c2C#N)CCCC3)c1C`, “inactive”.
Then `COc1cccc(N2CCN(S(=O)(=O)c3cc(Br)cc4c3N(C(=O)C3CC3)CC4)CC2)c1`, with “inactive”; and `CCNS(=O)(=O)c1cc(-c2nnc(Nc3cccc(C(F)(F)F)c3)c3ccccc23)ccc1C`, with “inactive”.
As to `Cc1nn(-c2ccc(N3CCCCC3)nn2)c(C)c1CCC(=O)NCc1ccccc1F`, the result was inactive.
Turning to `CCOc1ccc(N(CC)C(=O)c2cc3c(=O)oc4ccccc4c3s2)cc1`, the outcome was inactive.
As for `CCCN(CCC)S(=O)(=O)c1ccc(C(=O)Nc2sc3c(c2C(=O)OC)CCN(CC)C3)cc1`, the result was inactive.
Then `COC(=O)c1ccccc1NC(=O)c1cc(-c2ccccc2O)no1`, with “inactive”.
`COC(=O)CC1Oc2ccccc2-n2cc(-c3ccccc3)nc21` (stereo not given): the call was inactive.
The result for `CCc1cc2c(cc3c(=O)n(CC(=O)N4CCN(c5cc(Cl)ccc5C)CC4)ncn32)s1` reads “inactive”; that for `CCOC(=O)c1ccc(NC(=O)Cn2cc(S(=O)(=O)Cc3ccccc3F)c3ccccc32)cc1`, “inactive”.
The result for `CCOC(=O)c1cnc2c(C)cc(C)cc2c1Nc1ccc(N2CCOCC2)cc1` reads “inactive”.
The result for `Cc1cccc(CNC(=O)c2cnc3sc(N4CCCCC4)nn3c2=O)c1` reads “inactive”; that for `Cc1nn(-c2ccc(N3CCCCC3)nn2)c(C)c1CCC(=O)NCc1ccc(F)cc1`, “inactive”.
As for `Cc1cccc(-n2ccnc2SCC(=O)Nc2cccc3ccccc23)c1C`, the call was inactive.
The result for `CCOc1ccc(C(=O)c2cn(Cc3ccccc3OC)c3ccc(F)cc3c2=O)cc1` reads “inactive”.
The result for `CCOC(=O)c1cccc(NC(=O)c2cc(CN3CCCC3)on2)c1` reads “inactive”.
Consider `O=C(Nc1ccc2nc(SCCOc3ccccc3Cl)sc2c1)c1ccco1`, for which the molecule was classed as inactive.
The result for `Cc1ccc2c(=O)cc(C(=O)Nc3sc4c(c3C(=O)NCc3cccnc3)CCCC4)oc2c1` reads “inactive”; that for `Cc1ccc(CN2C(=O)SC(Nc3ccccc3)C2=O)cc1` (stereo not given), “inactive”; that for `O=C(CCS(=O)(=O)c1cc(Br)cc2c1N(C(=O)C1CC1)CC2)Nc1ccc(C(F)(F)F)cc1`, “inactive”.
Regarding `O=S(=O)(c1ccc(C2CCCCC2)cc1)N1CCN(c2ccc(Cl)c(Cl)c2)CC1`, the outcome was inactive.
Then `O=C(NCCC1=CCCCC1)c1ccc2c(c1)N(Cc1ccccc1F)C(=O)c1ccccc1S2(=O)=O`, with “inactive”; and `CN(C)S(=O)(=O)c1ccc(C(=O)N(Cc2cccnc2)c2nc3c(F)cc(F)cc3s2)cc1`, with “inactive”.
In the case of `CCNC(=O)Cn1nc(C)n2c(cc3c(OC)cccc32)c1=O`, the molecule was called inactive.
Then `CCn1cc(C(=O)N2CCN(c3cc(C)ccc3C)CC2)c(=O)c2cc(S(=O)(=O)N(C)C3CCCCC3)ccc21`, with “inactive”.
Then `CCC(=O)N1CCc2cc(CNC(=O)Nc3ccccc3Cl)ccc21`, with “inactive”.
Then `Cc1cc(C)c(NC(=O)c2cc3sc(Cl)cc3n2C)c(C)c1`, with “inactive”; and `COc1ccc(C(F)(F)F)cc1NC(=O)c1sc2nc(-c3cccs3)ccc2c1N`, with “inactive”; and `Cc1cc2n(n1)C(c1cc(C(C)(C)C)c(O)cc1O)Nc1ccccc1-2` (stereo not given), with “inactive”.
Turning to `CCc1ccc(C2C(C(=O)Nc3ccccc3)=C(C)Nc3c(C(=O)Nc4ccc(C)cc4)cnn32)cc1` (stereo not given), the result was inactive.
Then `Cc1ccc(C)c(N2C(=O)N(Cc3c(F)cccc3Cl)c3ccccc3S2(=O)=O)c1`, with “inactive”.
As to `Clc1cccc(-n2ncc3c(NCCc4ccccc4)ncnc32)c1`, the molecule was classed as inactive.
Regarding `CCOc1ccc(N2CC(C)Cn3c2nc2c3c(=O)n(Cc3c(F)cccc3Cl)c(=O)n2C)cc1` (stereo not given), the outcome was inactive.
Then `CCc1cc2c(cc3c(=O)n(CC(=O)N4CCN(c5cc(Cl)ccc5C)CC4)nc(CC)n32)s1`, with “inactive”; and `COc1ccc(-n2ccnc(NCCc3ccc(Cl)cc3)c2=O)cc1OC`, with “inactive”.
For `O=C1CCCc2cc(S(=O)(=O)N3CCCC(C(=O)NCc4ccccc4)C3)ccc2N1` (stereo not given), the molecule was classed as inactive.
As to `CCOC(=O)c1c(NC(=O)c2cc(CC)on2)sc(C(C)=O)c1C`, the outcome was inactive.
Then `CCOc1ccc(N(CC)C(=O)C2CCN(S(=O)(=O)c3cccc4nonc34)CC2)cc1`, with “inactive”; and `COc1ccccc1C1C(C(=O)N2CCCCC2)=C(C)Nc2nc3ccccc3n21` (stereo not given), with “inactive”; and `O=C(Nc1c(-c2ccc(F)cc2)nc2ccccn12)c1cccc(F)c1`, with “inactive”.
Then `O=C(CCn1c(=O)c2sccc2n(Cc2ccc(F)cc2)c1=O)NCc1ccc2c(c1)OCO2`, with “inactive”; and `COc1cc(OC)cc(-c2nc3nc(C)c(CCC(=O)Nc4ccccc4)c(C)n3n2)c1`, with “inactive”.
Then `Cc1ccccc1-c1nc2scc(CCNC(=O)C(=O)Nc3ccc(F)cc3F)n2n1`, with “inactive”.
On to `Cc1cccc2nc(-c3ccc(Cl)s3)c(Nc3ccc4c(c3)OCCO4)n12`, for which the molecule was called inactive.
The result for `O=C(Cn1c(=O)n(Cc2ccccc2)c(=O)c2sc3ccccc3c21)Nc1ccccc1F` reads “inactive”; that for `COc1ccc(-c2cc(-c3ccccc3)nc3c2COc2ccc(Cl)cc2-3)cc1`, “inactive”.
For `Cc1ccc(S(=O)(=O)c2nc(-c3cccs3)oc2N2CCCCC2)cc1`, the molecule was called inactive.
Then `Cc1cccc(NC(=O)Cn2cc(S(=O)(=O)Cc3ccccc3Cl)c3ccccc32)c1`, with “inactive”; and `O=C(NC1CC(=O)N(c2ccc(F)cc2)C1)c1cccs1` (stereo not given), with “inactive”; and `COc1ccc(Cl)cc1S(=O)(=O)N1CCC(c2ccncc2)CC1`, with “inactive”.
For `CC(C)CC(NS(=O)(=O)c1ccc2c(c1)oc(=O)n2C)C(=O)NCc1ccccc1Cl` (stereo not given), the result was inactive.
The result for `CCc1ccccc1NC(=O)CSc1nnc(-c2ccccc2)c(-c2ccccc2)n1` reads “inactive”; that for `CCCc1nn2c(=O)cc(COC(=O)c3ccc(NC(=O)COc4ccc(F)cc4)cc3)nc2s1`, “inactive”.
For `CCOc1ccccc1CNC(=O)c1ccc2c(c1)nc1n2CCC(C)C1` (stereo not given), the molecule was called inactive.
The result for `COc1ccc2c(c1)C=C(C(=O)NCc1cc(Br)ccc1OC)CO2` reads “inactive”; that for `CC(C)Cn1c(-c2ccc(S(=O)(=O)N3CCOCC3)cc2)csc1=Nc1cc(Cl)ccc1Cl`, “inactive”; that for `O=C(Cc1ccc(Cl)cc1)NCC(c1cccs1)S(=O)(=O)c1ccc(Cl)cc1` (stereo not given), “inactive”.
In the case of `COc1cc(OC)c(NC(=O)c2cnc(N3CCCC3)nc2C)cc1Cl`, the call was inactive.
Then `Cc1ccc(C(=O)COC(=O)C(Cc2c[nH]c3ccccc23)NC(=O)c2ccc(Br)cc2)cc1` (stereo not given), with “inactive”; and `Cc1cc(N2CCN(c3cccc(C(F)(F)F)c3)CC2)n2nc(-c3ccccc3)nc2n1`, with “inactive”.
Then `CCCNC(=O)c1ccc(Cn2c(SCC(N)=O)nc3ccccc3c2=O)cc1`, with “inactive”.
The result for `Cn1c(=O)c(C(=O)O)nn(-c2ccccc2)c1=O` reads “inactive”; that for `Cc1ccc(OCC(=O)Nc2ccc(OCc3cc(=O)n4c(C)csc4n3)cc2)cc1C`, “inactive”; that for `COc1cc(OC)c(NC(=O)c2c3c(nn2C)-c2ccccc2SC3)cc1Cl`, “inactive”.
As to `COC(=O)c1ccccc1NC(=O)Cn1c(=O)n(-c2cccc(C(F)(F)F)c2)c(=O)c2c(C)c(C)sc21`, the molecule was classed as inactive.
Then `Brc1ccc2c(c1)NC(c1cccnc1)=NC(c1ccccc1)=N2`, with “inactive”; and `CCOC(=O)c1cc(-c2ccccc2)n(CCC(=O)Nc2ccccc2CC)c1C`, with “inactive”; and `COc1ccccc1-c1nnc(C2CCN(C(=O)c3ccc(Cl)cc3)CC2)o1`, with “inactive”.
As to `CCCCN(C)c1nnc(NC(=O)Nc2ccc(Br)c(C)c2)s1`, the molecule was classed as inactive.
The result for `CCOC(=O)Cn1c(=O)n(C2CCCCC2)c2nc(-c3cccc(OC)c3)nc(C(N)=O)c21` reads “inactive”; that for `Cc1cc(C)c(NC(=O)CCc2c(C)nc3c(c(C)nn3C(C)(C)C)c2C)c(C)c1`, “inactive”; that for `O=C(NC1CC(=O)N(c2ccc(F)cc2)C1)c1ccc(S(=O)(=O)N2CCCC2)cc1` (stereo not given), “inactive”.
The result for `Cc1ccc(-c2nnc(Nc3ccc(OCC(N)=O)cc3)c3ccccc23)cc1S(=O)(=O)NCC1CCCO1` (stereo not given) reads “inactive”; that for `O=C(c1ccc(Br)cc1)N(Cc1cccs1)c1ccc(F)cc1`, “inactive”; that for `CC1=C(C(=O)OCC2CCCCC2)C(c2c(F)cccc2Cl)CC(=O)N1` (stereo not given), “inactive”.
In the case of `Cc1ccc(OCCSc2nc(C)c(Cc3ccccc3)c(=O)[nH]2)cc1`, the result was inactive.
Then `CCOc1ccc(-c2cc(C)n3nc(C(=O)Nc4ccc(C)c(C)c4)cc3n2)cc1`, with “inactive”; and `Cc1ccc2oc3c(c(=O)c2c1)C(c1ccc(O)cc1)N(Cc1ccc2c(c1)OCO2)C3=O` (stereo not given), with “inactive”.
Then `COc1ccc(-c2cc(C(=O)Nc3sc4c(c3C(N)=O)CCCC4)no2)cc1`, with “inactive”; and `COc1cccc(-c2cc(C(=O)Nc3ccc(C)cc3)[nH]n2)c1`, with “inactive”; and `CCCCN(CC)CCCNC(=O)c1nn(C)c2c1CSc1ccccc1-2`, with “inactive”.
Regarding `Cc1ccccc1CNC(=O)c1cccc(NC(=O)c2nsc3ccccc23)c1`, the outcome was inactive.
Then `COc1cc(NC(=O)c2cc3ccc4cccnc4c3[nH]2)cc(OC)c1OC`, with “inactive”; and `Cc1nnc(NC(=O)CSc2nc3c([nH]c4ccccc43)c(=O)n2-c2cccc(Cl)c2)s1`, with “inactive”.
Then `Cc1ccc2nc(COc3ccccc3NC(=O)Nc3ccc(F)c(Cl)c3)cc(=O)n2c1`, with “inactive”; and `COc1ccc(-c2nc(Cn3c(=O)cc(C)c4c(C)nn(-c5ccccc5)c43)c(C)o2)c(OC)c1`, with “inactive”; and `CCOCCCNC(=O)c1ccc2nc(CCc3ccccc3)oc2c1`, with “inactive”.
The result for `CCOc1cc(CNC(=O)c2sc3ncnc(N(C)C4CCCCC4)c3c2C)ccc1OC` reads “inactive”; that for `Cc1ccc(C)c(Cn2c(C(=O)O)c(CNCc3cccs3)c3ccccc32)c1`, “inactive”.
